In PubChem BioAssay (NCATS):
Records with an inconclusive call do not appear. Entries that show only a call come without a potency. Values without a mark were called inactive. Active and inactive are the calls of the source. Calls follow the shape of the full dose curve.

Target: Nucleoprotein (Lymphocytic choriomeningitis virus (strain Armstrong)) (UniProt P09992)
Test: qHTS for Inhibitors of the Functional Ribonucleoprotein Complex (vRNP) of Lymphocytic Choriomeningitis Arenaviruses (LCMV): LCMV Primary Screen - GLuc reporter signal (AID 1347086); also: nearly all actives have a fitted effect of over 70% in size
Conditions: LCMV minigenome vRNP cell assay, Gaussia luciferase reporter; series mostly up to 57.5 µM; activity change, negative = inhibition: at the top concentration

Nucleoprotein (Lymphocytic choriomeningitis virus (strain Armstrong)), sequence (P09992 whole entry, looked up): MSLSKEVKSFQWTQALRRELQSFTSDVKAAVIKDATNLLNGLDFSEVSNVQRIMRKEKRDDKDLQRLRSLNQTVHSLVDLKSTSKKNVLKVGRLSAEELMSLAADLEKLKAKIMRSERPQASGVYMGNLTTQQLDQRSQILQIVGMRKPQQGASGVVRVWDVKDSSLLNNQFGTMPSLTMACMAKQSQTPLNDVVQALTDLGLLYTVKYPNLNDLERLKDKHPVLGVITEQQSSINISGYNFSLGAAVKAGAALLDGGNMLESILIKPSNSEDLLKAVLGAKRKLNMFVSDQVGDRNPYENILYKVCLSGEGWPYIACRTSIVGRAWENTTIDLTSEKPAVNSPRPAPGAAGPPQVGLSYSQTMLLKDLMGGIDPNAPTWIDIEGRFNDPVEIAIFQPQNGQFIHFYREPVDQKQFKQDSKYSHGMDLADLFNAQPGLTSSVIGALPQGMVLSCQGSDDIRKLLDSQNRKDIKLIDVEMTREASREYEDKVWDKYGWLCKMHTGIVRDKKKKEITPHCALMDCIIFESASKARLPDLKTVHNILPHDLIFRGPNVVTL

Question: Which Potency does the source give for Cc1cc(O)c2c(c1)C(=O)c1cc(O)cc(O)c1C2=O here?
Answer: inactive

Question: Which “activity change, negative = inhibition” value does the source give for COc1cc(O)c2c(c1)C(=O)c1cc(C)cc(O)c1C2=O here?
Answer: 1.98%

Question: Which “activity change, negative = inhibition” value does the source give for CC(C(C)N1CC(=O)NC(=O)C1)N1CC(=O)NC(=O)C1 (stereo unspecified) here?
Answer: 25.3%

Question: With CCN1CCCC1CNC(=O)c1cc(S(N)(=O)=O)ccc1OC (stereo unspecified) as the compound, how does the Potency read?
Answer: inactive

Question: With Nc1[nH]nc2nnc(-c3c(-c4ccccc4)nn4ccccc34)cc12 as the compound, how does the “activity change, negative = inhibition” value read?
Answer: 91.1%

System: not listed separately
Test: Cytotoxicity counterscreen for inhibitors of SARS-CoV-2 cell entry (AID 1645845); also: nearly all actives have a fitted effect of over 50% in size
Conditions: cell viability (SARS-CoV-2 entry assay cells); series mostly up to 57.1 µM; activity change, negative = cytotoxicity: at the top concentration; outcome: at the top concentration
Summary of the method: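 HEK293-ACE2 cells (Expi293F stably expressing human ACE2) seeded overnight, then compound for 1 h plus 48 h at 37C. Viability as ATP content by luminescence; normalized to wells with cells and media-only wells.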

Question: Which “outcome” value does the source give for Cc1cnc(-c2cc(N3CCN(C(=O)CCS(C)(=O)=O)CC3)ncc2Cl)c(C)c1 here?
Answer: inactive

Question: With O=C(CN1C(=O)C2(CCCC2)NC[C@H]1c1cc(F)cc(F)c1)Nc1ccc2c(c1)C[C@@]1(C2)C(=O)Nc2ncccc21 as the compound, how does the “outcome” value read?
Answer: inactive

Question: For CC1=C(C(=O)Nc2cc3cn[nH]c3cc2F)C(c2ccc(C(F)(F)F)cc2)CC(=O)N1 (stereo unspecified), which “activity change, negative = cytotoxicity” value is on record?
Answer: -5.81%

Question: For O=C(c1cncc(Br)c1)N1CCC(N2CCCC2)CC1, which “activity change, negative = cytotoxicity” value is on record?
Answer: -5.88%

Question: Which “outcome” value does the source give for COc1ccc2c(OCc3nnc4ccc(-c5ccccc5)nn34)ccnc2c1 here?
Answer: inactive

Question: For c1coc(CNc2ncnc3nc[nH]c23)c1, which “outcome” value is on record?
Answer: inactive

Question: For CCCCCCCCCCCCCCCC(=O)O[C@H]1[C@@H](O)[C@@H](O)[C@@H]([C@H](NC(=O)[C@@H]2C[C@@H](CCC)CN2C)[C@H](C)Cl)O[C@@H]1SC, which “outcome” value is on record?
Answer: inactive

Question: For CC1CNc2c(cccc2S(=O)(=O)N[C@@H](CCCN=C(N)N)C(=O)N2CC[C@@H](C)C[C@@H]2C(=O)O)C1 (stereo partly specified), which “activity change, negative = cytotoxicity” value is on record?
Answer: -17.5%

Question: Which “outcome” value does the source give for CC1COC2(CCN(c3nc(=O)c4cc(C(F)(F)F)cc([N+](=O)[O-])c4s3)CC2)O1 (stereo unspecified) here?
Answer: inactive

Question: With O=C(/C=C/C=C/c1ccc2c(c1)OCO2)N1CCCCC1 as the compound, how does the “outcome” value read?
Answer: inactive

Question: With CC1CCN(c2cc(N3CCN(C)CC3)ccc2NC(=O)c2cc(C#N)c[nH]2)CC1 as the compound, how does the “outcome” value read?
Answer: inactive

Question: For C[C@@H]1C(=O)O[C@H]2CC34[C@H]5C[C@@H](C(C)(C)C)C36[C@H](OC(=O)[C@@H]6O)O[C@@]4(C(=O)O5)[C@]21O (stereo partly specified), which “activity change, negative = cytotoxicity” value is on record?
Answer: -30.4%

Question: With COc1cc2c(cc1OC)C1CC(=O)C(CC(C)C)CN1CC2 (stereo unspecified) as the compound, how does the “outcome” value read?
Answer: inactive

Question: Which “activity change, negative = cytotoxicity” value does the source give for Cc1ccccc1C(C(=O)NC1CCCCC1)N(C(=O)Cn1ccnc1C)c1cccc(F)c1 (stereo unspecified) here?
Answer: -12.8%

Question: For Cc1ccccc1C(C(=O)NC1CCCCC1)N(C(=O)CNc1ccc(C#N)cc1)c1cccc(F)c1 (stereo unspecified), which “outcome” value is on record?
Answer: inactive

Question: For O=c1[nH]c(=O)n(C2CCCO2)cc1F (stereo unspecified), which “activity change, negative = cytotoxicity” value is on record?
Answer: 4.71%

Question: Which “activity change, negative = cytotoxicity” value does the source give for O=C(CCN1CCN(C(=O)OCc2cc(Cl)cc(Cl)c2)CC1)c1ccc2[nH]c(=O)oc2c1 here?
Answer: -0.915%

Question: Which “outcome” value does the source give for O=C(Nc1nc2ccccc2n1CCN1CCOCC1)c1cccc([N+](=O)[O-])c1 here?
Answer: inactive

Question: For O=C(NC1CCOCC1)c1ccc(-c2cc(-c3cn[nH]c3-c3ccccn3)ccn2)cc1, which “activity change, negative = cytotoxicity” value is on record?
Answer: 5%

Question: Which “activity change, negative = cytotoxicity” value does the source give for CC(Cc1ccc(O)c(O)c1)(NN)C(=O)O (stereo unspecified) here?
Answer: 1.5%

Question: Which “outcome” value does the source give for O=C(O)C1CCCN(CCC=C(c2ccccc2)c2ccccc2)C1 (stereo unspecified) here?
Answer: inactive

Question: With COc1ccc([C@@H]2CNC(=O)C2)cc1OC1CCCC1 as the compound, how does the “outcome” value read?
Answer: inactive

Question: For Cc1cc(NC(=O)Nc2ccc(N(C)C)cc2)c2cc(F)cc(F)c2n1, which “activity change, negative = cytotoxicity” value is on record?
Answer: 1.24% [at 27.1 µM]

Question: For Cc1ccccc1-n1c(Cn2nc(-c3cccc(O)c3)c3c(N)ncnc32)nc2cccc(C)c2c1=O, which “outcome” value is on record?
Answer: inactive

Question: With Cc1ccc(O)c(C(CCN(C(C)C)C(C)C)c2ccccc2)c1 (stereo unspecified) as the compound, how does the “outcome” value read?
Answer: inactive

Question: For Cc1cc(O)c2c(c1)C(=O)c1cccc(O)c1C2=O, which “activity change, negative = cytotoxicity” value is on record?
Answer: 4.97%

Question: For OC[C@H]1OC(O)C[C@@H](O)[C@H]1O (stereo partly specified), which “activity change, negative = cytotoxicity” value is on record?
Answer: -1.46%

Question: For Cc1ccc(CN2CCNCC2)cc1NC(=O)CNc1ccc(F)c(F)c1, which “outcome” value is on record?
Answer: inactive

Question: With Cc1cc(O)c2c(c1)C(=O)c1cc(O)cc(O)c1C2=O as the compound, how does the “outcome” value read?
Answer: inactive

Question: With CC(C(C)N1CC(=O)NC(=O)C1)N1CC(=O)NC(=O)C1 (stereo unspecified) as the compound, how does the “outcome” value read?
Answer: inactive

Question: With Nc1[nH]nc2nnc(-c3c(-c4ccccc4)nn4ccccc34)cc12 as the compound, how does the “activity change, negative = cytotoxicity” value read?
Answer: 3.95%
